Assay results from PubChem BioAssay (Tox21).
Inconclusive results are not listed. Active and inactive are the calls of the source. Unless noted, calls follow the shape of the dose curve; as a rule, active = well fitted curve in the direction sought with a large enough effect in the repeat runs; inconclusive = weak or mixed curves; inactive = no such curve, though single readings can be large; an effect the other way counts as inactive or inconclusive.

What was measured:
[1] = qHTS assay to identify small molecule antagonists of the estrogen receptor beta (ER-beta) signaling pathway - cell viability counter screen (AID 1259382); also: series mostly up to about 92 µM; nearly all actives have a fitted effect of over 55% in size
Summary of the method: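 Agonist-stimulated (1nM E2) ER-beta-UAS-bla HEK293T cells are incubated with library compounds for 16 hr at 37C. Cell viability is then assessed in the reporter-assay wells by adding CellTiter-Glo and reading luminescence after 30 min.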

[2] = target: Estrogen receptor (Homo sapiens) (UniProt P03372); test: qHTS assay to identify small molecule agonists of the estrogen receptor alpha (ER-alpha) signaling pathway in the presence of an antagonist (AID 1259383; calls by dose curve; also: top concentration of the series differs between compounds; nearly all actives have a fitted effect of over 15% in size)
Summary of the method: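 Using VM7Luc4E2 cells seeded 24hr before treatment, antagonist ICI-182,780 (10.0nM final) was added, followed by compounds at 15 concentrations. Plates incubated 22hr; ONE-Glo luminescence quantified reporter activity.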

[3] = qHTS assay to identify small molecule agonists or antagonists of the thyroid stimulating hormone receptor (TSHR) signaling pathway - wild type cell line counter screen (AID 1259384; calls by dose curve)
Summary of the method: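 Wild-type HEK293 cells were plated 18 h at 37 C/5% CO2, pin-dosed with compound plus Ro20-1724 medium, held 30 min at room temperature, then given cAMP-d2 and anti-cAMP-cryptate; fluorescence was read after 1 h. Fifteen concentrations, triplicate.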

[4] = target: Thyrotropin receptor (Homo sapiens) (UniProt P16473); test: qHTS assay to identify small molecule antagonists of the thyroid stimulating hormone receptor (TSHR) signaling pathway (AID 1259385; calls by dose curve; also: nearly all actives have a fitted effect of over 20% in size)
Summary of the method: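 TSHR-HEK293 cells were plated and held 18 h at 37C/5% CO2, then given compound plus Ro20-1724 and stimulated with TSH at 1.5 ng/mL final. After 30 min at room temperature, cAMP was detected with cAMP-d2/anti-cAMP-cryptate (1 h) by fluorescence.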

[5] = qHTS assay to identify small molecule agonists of the estrogen receptor alpha (ER-alpha) signaling pathway in the presence of an antagonist - cell viability counter screen (AID 1259386);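 also: series mostly up to about 92 µM; cells exposed to compounds for 22 h at 37 °C before the viability read; nearly all actives have a fitted effect of over 30% in size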
Summary of the method: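 ICI-182,780 at 10.0nM final accompanies the compound titration (15 concentrations, 22hr, 37C) on VM7Luc4E2 cells. The CellTiter-Fluor fluorescence readout runs in the same wells as the luciferase assay.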

[6] = target: Progesterone receptor (Homo sapiens) (UniProt P06401); test: qHTS assay to identify small molecule agonists of the progesterone receptor (PR) signaling pathway (AID 1346784; calls by dose curve; also: nearly all actives have a fitted effect of over 30% in size)
Summary of the method: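 PR-UAS-bla HEK 293T cells (beta-lactamase reporter under UAS) in 2% charcoal-stripped FBS, dosed with 23 nL compound after 6 hr, incubated 16hr at 37C. LiveBLAzer B/G FRET substrate added, fluorescence read after 2 hours.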

[7] = qHTS assay to identify small molecule agonists of the progesterone receptor (PR) signaling pathway - cell viability counter screen (AID 1346799; calls by dose curve; also: nearly all actives have a fitted effect of over 45% in size)
Summary of the method: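 Counter screen in the PR-UAS-bla HEK293T wells (2% charcoal-stripped FBS, 16 h compound exposure at 37 C) after the bla read. CellTiter-Glo added, 30 min at room temperature, luminescence read as cell viability.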

[8] = qHTS assay to identify small molecule antagonists of the TGF-beta/Smad signaling pathway - cell viability counter screen (AID 1346824); also: nearly all actives have a fitted effect of over 50% in size
Summary of the method: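 SBE-bla HEK 293T cells were plated overnight at 37 C, then given compounds in DMSO plus TGF-beta1 (added as 0.25 ng/mL solution) for 5 hr. After the bla read, CellTiter-Glo was added to the same wells and luminescence read after 30 min at room temperature.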

[9] = target: Progesterone receptor (Homo sapiens) (UniProt P06401); test: qHTS assay to identify small molecule antagonists of the progesterone receptor (PR) signaling pathway (AID 1346795; active = well fitted inhibition curve with a large enough effect in the signal ratio in the repeat runs, not every such curve was filed as active; the % refers to the signal ratio)
Summary of the method: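 PR-UAS-bla HEK293T cells with beta-lactamase reporter under UAS control, in 2% charcoal-stripped FBS, treated with compounds plus 1 nM promegestone (R5020, final) for 16 hr at 37C. Read-out: FRET beta-lactamase substrate fluorescence after 2 hr at room temperature.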

[10] = qHTS assay to identify small molecule antagonists of the progesterone receptor (PR) signaling pathway - cell viability counter screen (AID 1346798); also: series mostly up to about 92 µM; nearly all actives have a fitted effect of over 50% in size
Summary of the method: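 PR-UAS-bla HEK293T cells, 3,000/well in 2% charcoal-stripped FBS medium, dosed with compounds plus R5020 agonist and incubated 16 h at 37C. Viability then measured in the same wells by CellTiter-Glo luminescence after 30 min at RT.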
% is scaled to controls: 0 for no effect and ±100 for the full control effect.

Progesterone receptor (Homo sapiens), sequence (P06401 whole entry, looked up): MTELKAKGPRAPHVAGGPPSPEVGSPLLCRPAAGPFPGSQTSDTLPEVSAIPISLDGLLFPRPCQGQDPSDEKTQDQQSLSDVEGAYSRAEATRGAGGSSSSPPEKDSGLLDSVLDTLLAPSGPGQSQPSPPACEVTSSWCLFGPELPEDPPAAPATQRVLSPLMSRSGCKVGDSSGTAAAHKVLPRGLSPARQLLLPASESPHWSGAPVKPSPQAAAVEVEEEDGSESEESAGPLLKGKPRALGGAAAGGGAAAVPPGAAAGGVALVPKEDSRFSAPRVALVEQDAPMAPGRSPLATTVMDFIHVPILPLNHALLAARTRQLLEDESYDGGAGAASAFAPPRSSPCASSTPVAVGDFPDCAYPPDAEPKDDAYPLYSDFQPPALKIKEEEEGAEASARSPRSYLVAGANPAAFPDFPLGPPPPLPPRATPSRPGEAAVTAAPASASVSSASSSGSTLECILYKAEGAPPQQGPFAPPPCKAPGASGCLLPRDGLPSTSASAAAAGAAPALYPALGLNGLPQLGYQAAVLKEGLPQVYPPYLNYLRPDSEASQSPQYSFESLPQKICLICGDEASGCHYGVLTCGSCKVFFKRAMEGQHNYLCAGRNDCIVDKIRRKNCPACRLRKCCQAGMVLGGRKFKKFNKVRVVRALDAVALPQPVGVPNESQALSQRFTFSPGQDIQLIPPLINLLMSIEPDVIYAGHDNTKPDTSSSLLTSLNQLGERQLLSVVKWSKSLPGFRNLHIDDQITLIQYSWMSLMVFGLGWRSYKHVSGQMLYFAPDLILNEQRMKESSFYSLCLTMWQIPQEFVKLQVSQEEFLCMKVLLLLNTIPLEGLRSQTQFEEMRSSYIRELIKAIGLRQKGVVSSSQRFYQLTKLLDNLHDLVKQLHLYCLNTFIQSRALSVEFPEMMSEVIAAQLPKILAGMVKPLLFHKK
Estrogen receptor (Homo sapiens), sequence (P03372 whole entry, looked up): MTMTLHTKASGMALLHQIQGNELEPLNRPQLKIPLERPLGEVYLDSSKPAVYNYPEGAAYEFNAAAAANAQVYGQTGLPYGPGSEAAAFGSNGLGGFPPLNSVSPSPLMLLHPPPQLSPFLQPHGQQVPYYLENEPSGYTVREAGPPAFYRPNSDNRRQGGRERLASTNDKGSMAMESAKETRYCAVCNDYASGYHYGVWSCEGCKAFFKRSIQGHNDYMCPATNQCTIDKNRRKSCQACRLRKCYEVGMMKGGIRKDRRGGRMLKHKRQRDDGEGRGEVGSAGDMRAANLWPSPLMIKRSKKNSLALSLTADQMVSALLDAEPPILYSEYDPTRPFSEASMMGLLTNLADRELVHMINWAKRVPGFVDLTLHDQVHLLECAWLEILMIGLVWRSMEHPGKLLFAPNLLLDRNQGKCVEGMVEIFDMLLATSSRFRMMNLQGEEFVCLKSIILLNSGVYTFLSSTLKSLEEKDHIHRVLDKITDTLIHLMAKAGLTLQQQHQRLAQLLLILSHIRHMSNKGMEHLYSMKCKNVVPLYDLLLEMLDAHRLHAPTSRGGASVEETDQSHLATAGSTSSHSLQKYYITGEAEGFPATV
Thyrotropin receptor (Homo sapiens), sequence (P16473 whole entry, looked up): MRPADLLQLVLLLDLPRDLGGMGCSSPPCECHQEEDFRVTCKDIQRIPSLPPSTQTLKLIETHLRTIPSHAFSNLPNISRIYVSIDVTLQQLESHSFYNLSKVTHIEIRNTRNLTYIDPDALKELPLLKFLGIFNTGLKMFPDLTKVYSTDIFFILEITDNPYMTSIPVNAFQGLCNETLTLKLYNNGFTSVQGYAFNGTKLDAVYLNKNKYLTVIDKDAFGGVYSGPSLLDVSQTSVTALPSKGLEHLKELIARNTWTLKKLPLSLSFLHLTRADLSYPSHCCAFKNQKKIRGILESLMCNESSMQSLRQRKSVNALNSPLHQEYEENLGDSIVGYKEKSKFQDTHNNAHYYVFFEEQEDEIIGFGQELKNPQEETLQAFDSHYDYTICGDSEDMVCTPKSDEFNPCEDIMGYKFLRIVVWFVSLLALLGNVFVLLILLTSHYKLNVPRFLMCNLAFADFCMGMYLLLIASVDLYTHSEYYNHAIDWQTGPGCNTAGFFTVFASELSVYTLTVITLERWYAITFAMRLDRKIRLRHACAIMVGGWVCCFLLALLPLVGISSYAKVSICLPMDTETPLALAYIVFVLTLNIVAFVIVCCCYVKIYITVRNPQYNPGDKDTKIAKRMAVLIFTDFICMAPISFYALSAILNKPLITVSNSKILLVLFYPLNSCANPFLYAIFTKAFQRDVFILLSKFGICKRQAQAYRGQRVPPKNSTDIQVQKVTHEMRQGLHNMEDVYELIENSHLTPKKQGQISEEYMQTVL

CCCCC(=O)N(C)C
inactive: outcome [1] | outcome [2] | outcome [3] | outcome [4] | Potency [5] | Potency [6] | Potency [7] | outcome [8]

C=C[Si](C)(C)O[Si](C)(C)C=C
inactive: outcome [1] | outcome [2] | outcome [3] | outcome [4] | Potency [5] | Potency [6] | Potency [9] | Potency [10] | outcome [8]

O=CN1CCOCC1
inactive: outcome [1] | outcome [2] | outcome [3] | outcome [4] | Potency [5] | Potency [6] | Potency [9] | Potency [10] | outcome [8]

CCOC(=O)C(=O)c1csc(NC=O)n1
inactive: outcome [1] | outcome [2] | outcome [3] | outcome [4] | Potency [5] | Potency [10] | Potency [7] | outcome [8]

CC(C)COC(=O)CC(C(=O)OCC(C)C)S(=O)(=O)O (centres undefined)
inactive: outcome [1] | outcome [2] | Potency [5] | Potency [6] | Potency [9] | Potency [10] | Potency [7] | outcome [8]

Cc1ccc(C(=O)C(=O)O)cc1C
inactive: outcome [1] | outcome [2] | Potency [5] | Potency [6] | Potency [9] | Potency [10] | outcome [8]

O=S1(=O)CCCC1
inactive: outcome [1] | outcome [2] | Potency [5] | Potency [6] | Potency [10] | Potency [7] | outcome [8]

O=C(Nc1cccc(C2=NCCN2)c1)Nc1cccc(C2=NCCN2)c1
inactive: activity change, negative = cytotoxicity [1] -2.3% [at 19 µM] | activation [2] 0.321% [at 19 µM] | activity change, negative = cytotoxicity [5] 1.98% [at 19 µM] | activity change, negative = cytotoxicity [10] 21% [at 18.9 µM] | activity change, negative = cytotoxicity [7] 7.7% [at 19 µM] | viability change, negative = cytotoxic [8] -4.13% [at 15.8 µM]

CCCO
inactive: outcome [1] | outcome [2] | Potency [5] | Potency [6] | Potency [9] | Potency [10] | Potency [7] | outcome [8]

COc1cc2c(Nc3ccc(Br)cc3F)ncnc2cc1OCC1CCN(C)CC1
inactive: outcome [1] | outcome [2] | Potency [5] | Potency [6] | Potency [9] | Potency [10] | Potency [7] | outcome [8]

Cc1nc2n(c(=O)c1CCN1CCC(C(=O)c3ccc(F)cc3)CC1)CCS2
inactive: outcome [1] | outcome [2] | Potency [6] | Potency [9] | outcome [8]

CC(=O)OC(C)(C)Cc1ccccc1
inactive: outcome [1] | outcome [3] | outcome [4] | Potency [5] | Potency [6] | Potency [9] | Potency [10] | Potency [7] | outcome [8]

Nc1ccc(/C=C/c2ccc(N)cc2S(=O)(=O)O)c(S(=O)(=O)O)c1
inactive: activity change, negative = cytotoxicity [1] 6.78% [at 0.349 µM] | activation [2] 0.0248% [at 0.349 µM] | activity change, negative = cytotoxicity [5] 0.0708% [at 0.349 µM] | activation [6] 0.0887% [at 0.349 µM] | activity change, negative = inhibition [9] 3.92% [at 0.348 µM] | activity change, negative = cytotoxicity [10] 0.087% [at 0.348 µM] | activity change, negative = cytotoxicity [7] -4.84% [at 0.349 µM] | viability change, negative = cytotoxic [8] -0.698% [at 0.29 µM]

OC(CCN1CCCCC1)(c1ccccc1)c1ccccc1
inactive: outcome [1] | outcome [2] | Potency [9] | Potency [10] | Potency [7] | outcome [8]

CCC(CO)CO
inactive: outcome [1] | outcome [2] | Potency [5] | Potency [6] | Potency [9] | Potency [10] | Potency [7] | outcome [8]

CC(=O)Nc1ccc(C)cc1
inactive: outcome [1] | outcome [2] | Potency [5] | Potency [6] | Potency [9] | Potency [10] | Potency [7] | outcome [8]

CCCCCCCCCCCCC1CO1 (centres undefined)
inactive: outcome [1] | outcome [2] | Potency [5] | Potency [9] | Potency [10] | outcome [8]

Cc1nc(C)nc(N2C[C@@H](C)N(c3ccnc([C@@H](C)O)n3)[C@@H](C)C2)n1
inactive: outcome [1] | outcome [2] | Potency [5] | Potency [6] | Potency [10] | Potency [7] | outcome [8]

C=CCOC(=O)c1ccc(C(=O)OCC=C)c(C(=O)OCC=C)c1
inactive: outcome [1] | outcome [2] | Potency [5] | Potency [6] | Potency [10] | Potency [7] | outcome [8]

C[Si]1(C)N[Si](C)(C)N[Si](C)(C)N1
inactive: outcome [1] | outcome [2] | Potency [5] | Potency [6] | Potency [9] | Potency [10] | outcome [8]

CC(C)=CC(C)(C)C
inactive: outcome [1] | outcome [3] | outcome [4] | Potency [5] | Potency [6] | Potency [9] | Potency [10] | Potency [7]

Cc1ccccc1C
inactive: outcome [1] | outcome [2] | Potency [5] | Potency [6] | Potency [9] | Potency [10] | outcome [8]

CCCCCN(CCCOC)C(=O)C(CCC(=O)O)NC(=O)c1ccc(Cl)c(Cl)c1 (centres undefined)
inactive: outcome [1] | outcome [2] | Potency [5] | Potency [6] | Potency [9] | Potency [10] | outcome [8]

C=CCOc1cc(Cl)ccc1C(=O)NCCN(CC)CC
inactive: outcome [1] | outcome [3] | outcome [4] | Potency [5] | Potency [6] | Potency [9] | Potency [10] | Potency [7] | outcome [8]

CO[Si](CCCCl)(OC)OC
inactive: outcome [1] | outcome [2] | Potency [5] | Potency [6] | Potency [9] | Potency [10] | outcome [8]

CC(=O)N(CC(O)CO)c1c(I)c(C(=O)NCC(O)CO)c(I)c(C(=O)NCC(O)CO)c1I (centres undefined)
inactive: outcome [1] | outcome [2] | Potency [5] | Potency [6] | Potency [9] | Potency [10] | outcome [8]

CCC(C)N (centres undefined)
inactive: outcome [1] | outcome [2] | Potency [5] | Potency [6] | Potency [9] | Potency [10] | outcome [8]

BrC/C=C/CBr
inactive: activity change, negative = cytotoxicity [1] 3.59% [at 19 µM] | cAMP activity change [3] -5.59% [at 18.9 µM] | activity change, negative = inhibition [4] -1.56% [at 19 µM] | activity change, negative = cytotoxicity [5] 2.04% [at 19 µM] | activation [6] 1.6% [at 19 µM] | activity change, negative = inhibition [9] -3.92% [at 18.9 µM] | activity change, negative = cytotoxicity [10] 20.7% [at 18.9 µM] | activity change, negative = cytotoxicity [7] 0% [at 19 µM] | viability change, negative = cytotoxic [8] 0.16% [at 15.8 µM]

C1=C\CC/C=C\CC/1
inactive: outcome [1] | outcome [2] | Potency [5] | Potency [6] | Potency [9] | Potency [10] | Potency [7] | outcome [8]

Cc1cc(O)c2c(c1)C(=O)c1cccc(O)c1C2=O
inactive: outcome [1] | outcome [2] | Potency [6] | Potency [10] | Potency [7] | outcome [8]
